Experimental findings from PubChem BioAssay (EPA / NIEHS) are described below.

The structures appear in SMILES notation. Calls of active or inactive are those of the source. The calls were made as follows: active = hit-call score of the fitted dose curve at least 0.9, where 1 is the maximum; inactive = score below 0.9.

Assay [1] has as its target Bile acid receptor (Homo sapiens) (UniProt Q96RI1). Put plainly: ATG_IR1_CIS: Attagene CIS-FACTORIAL HepG2 Assay for human Nuclear Receptor Subfamily 1 Group H Member 4 (NR1H4), IR1 submotif (AID 2282946). The following applies: IR1 reporter transcription, actives raise or lower the signal. A digest of the protocol: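 Fluorescence of capillary-separated, HpaI-digested RT-PCR reporter products gave IR1-element mRNA induction in HepG2 cells 24 h after dosing. Endogenous transcription factors drove the cis-regulated reporters; activity was fitted bidirectionally against DMSO.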

The nature of assay [2]: ATG_ISRE_CIS: Attagene CIS-FACTORIAL HepG2 Assay for human Interferon Regulatory Factor 1 (IRF1) binding to an Interferon-Stimulated Response Element (ISRE) (AID 2282948). The following applies: HepG2 ISRE cis-reporter (Attagene), mRNA transcription readout; actives raise or lower the signal. Put shortly: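 Uses HepG2 liver cells transfected with cis-regulated reporters and measures mRNA 24 h post-dosing through RT-PCR, primer-extension labelling and capillary electrophoresis, with DMSO as negative control.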

Assay [3] can be described thus: ATG_M_32_CIS: Attagene CIS-FACTORIAL HepG2 Assay for M32 Transcription Factor (Internal Marker) (AID 2282949).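 Also: background control marker of the multiplexed CIS panel rather than a real target.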 The following applies: HepG2 Attagene cis-factorial M32 reporter, mRNA; actives raise or lower the signal. A digest of the protocol: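 Using DMSO as baseline, bidirectional curve fits were applied to reporter mRNA signals. These came from transiently transfected HepG2 cells exposed for 24 h, with RNA analysed by RT-PCR, FAM primer extension, HpaI digestion and CE.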

Assay [4] in a line: ATG_M_06_CIS: Attagene CIS-FACTORIAL HepG2 Assay for M06 Transcription Factor (Internal Marker) (AID 2282950). The following applies: HepG2 Attagene CIS-FACTORIAL M06 internal marker reporter; actives raise or lower the signal. A digest of the protocol:
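Read-out is fluorescence of labelled reporter cDNA fragments resolved by capillary electrophoresis after RT-PCR. Cells: HepG2 carrying transfected cis-promoter reporter units, treated 24 h. Gain or loss of signal fitted relative to DMSO.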

Assay [5] deals with Hypoxia-inducible factor 1-alpha (Homo sapiens) (UniProt Q16665). Put plainly: ATG_HIF1a_CIS: Attagene CIS-FACTORIAL HepG2 Assay for human Hypoxia Inducible Factor 1 (HIF1A) (AID 2282951). The following applies: HepG2 Attagene cis-factorial HIF1a reporter transcription; actives raise or lower the signal. A digest of the protocol:
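Dosed 24 h, transfected HepG2 cells yielded total RNA whose reporter transcripts were RT-PCR-amplified and sized by capillary electrophoresis using fluorescent labelling; DMSO defined baseline, with gain and loss of signal both fitted.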

The target in assay [6] is Hepatocyte nuclear factor 6 (Homo sapiens) (UniProt Q9UBC0). The assay is described as follows: ATG_HNF6_CIS: Attagene CIS-FACTORIAL HepG2 Assay for human Hepatocyte Nuclear Factor 6 (HNF6) (AID 2282952). The following applies: HepG2 Attagene cis-factorial HNF6 reporter transcription; actives raise or lower the signal. Put shortly:
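Endogenous transcription factor activity in human HepG2 liver cells was captured through cis-regulated reporter constructs. After 24 h treatment, reporter mRNA was measured by RT-PCR with capillary electrophoresis, and activity was fitted in both directions relative to DMSO.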

The target of assay [7] is Heat shock factor protein 1 (Homo sapiens) (UniProt Q00613). The assay is described as follows: ATG_HSE_CIS: Attagene CIS-FACTORIAL HepG2 Assay for human Heat Shock Transcription Factor 1 (HSE) (AID 2282953). The following applies: HepG2 HSE cis-reporter, Attagene RNA transcription; actives raise or lower the signal. Put shortly:
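HepG2, transient MRTU transfection, cis-promoter reporters (endogenous TF activity). 24 h compound. RNA → oligo(dT) RT → PCR → 6-FAM primer extension → HpaI cut → CE. Bidirectional fit vs DMSO.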

A short description of assay [8]: ATG_MRE_CIS: Attagene CIS-FACTORIAL HepG2 Assay for human Metal Responsive Element (MRE) (AID 2282954). The following applies: HepG2 MRE cis-reporter transcription, Attagene multiplex; actives raise or lower the signal. Put shortly:
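RT-PCR/capillary electrophoresis readout of reporter mRNA, 24 h post-dosing, in HepG2 cells transfected with multiplexed cis-regulated reporter constructs. Gain or loss of signal fitted bidirectionally against DMSO baseline.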

Assay [9] in a line: ATG_PBREM_CIS: Attagene CIS-FACTORIAL HepG2 Assay for human Phenobarbital-responsive Enhancer Module (PBREM) (AID 2282955). The following applies: HepG2 PBREM cis-reporter, Attagene multiplexed transcription; actives raise or lower the signal. A digest of the protocol: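 Transfected liver-derived HepG2 cells exposed 24 h; PBREM reporter transcript quantified via RT-PCR and capillary electrophoresis, with activity in either direction referenced to DMSO.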

Assay [10] concerns the target Paired box protein Pax-6 (Homo sapiens) (UniProt P26367). Put plainly: ATG_Pax6_CIS: Attagene CIS-FACTORIAL HepG2 Assay for human Paired Box 6 (PAX6) (AID 2282956). The following applies: HepG2 CIS-FACTORIAL PAX6 reporter transcription, RNA readout; actives raise or lower the signal. A digest of the protocol: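 DMSO-referenced bidirectional fits of reporter mRNA fluorescence; HepG2 with transient cis-promoter MRTUs, 24 h post-dose, RT-PCR plus capillary electrophoresis detection.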

Assay [11] is described as follows: ATG_PXRE_CIS: Attagene CIS-FACTORIAL HepG2 Assay for human Pregnane X Receptor Element (PXRE) (AID 2282957). The following applies: HepG2 Attagene CIS-FACTORIAL PXRE reporter, mRNA; actives raise or lower the signal. Put shortly: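 Endogenous transcription factor activity in HepG2 was gauged through induction of reporter mRNA driven by a cis-regulating promoter element, sampled 24 h post-treatment. Activity was fitted in both directions against DMSO negative control.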

Assay [12] is described as follows: ATG_PPRE_CIS: Attagene CIS-FACTORIAL HepG2 Assay for human Peroxisome Proliferator-activated Response Element (PPRE) (AID 2282958). The following applies: HepG2 PPRE cis-element reporter, Attagene transcription factor profiling; actives raise or lower the signal. A digest of the protocol: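 Measured endpoint: PPRE-controlled reporter mRNA, detected by RT-PCR and capillary electrophoresis fluorescence, from transiently transfected HepG2 cells 24 h after dosing. Curves fitted in both directions using DMSO baseline.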

A short description of assay [13]: ATG_RORE_CIS: Attagene CIS-FACTORIAL HepG2 Assay for human RAR-related Orphan Receptor Element (RORE) (AID 2282959). The following applies: HepG2 Attagene cis-factorial RORE reporter, mRNA; actives raise or lower the signal. Put shortly:
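Transiently transfected HepG2 reporter cells were treated 24 h. Reporter transcripts were detected by RT-PCR and capillary electrophoresis, with bidirectional fitting against DMSO.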

Assay [14] is described as follows: ATG_Sox_CIS: Attagene CIS-FACTORIAL HepG2 Assay for human SRY-box transcription factor (SOX) (AID 2282960). The following applies: HepG2 Attagene cis-factorial SOX reporter, mRNA; actives raise or lower the signal. A digest of the protocol: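 Gain- or loss-of-signal endpoint, fitted bidirectionally with DMSO as negative control. Based on reporter mRNA from transfected HepG2 cells harvested 24 h post-treatment and quantified via RT-PCR and capillary electrophoresis.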

In assay [15] the target is Transcription factor Sp1 (Homo sapiens) (UniProt P08047). The assay is described as follows: ATG_Sp1_CIS: Attagene CIS-FACTORIAL HepG2 Assay for human Specificity Protein 1 (Sp1) (AID 2282961). The following applies: HepG2 Sp1 cis-reporter transcription, actives raise or lower the signal. Put shortly:
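Endpoint reflects endogenous Sp1 transcriptional activity, not an exogenous fusion protein: HepG2 cells with transfected cis-regulated reporters, 24 h dosing, RT-PCR/capillary electrophoresis mRNA read-out, DMSO-normalised bidirectional fit.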

Assay [16] in a line: ATG_SREBP_CIS: Attagene CIS-FACTORIAL HepG2 Assay for human Sterol Regulatory Element Binding (SREBP) (AID 2282962). The following applies: HepG2 Attagene cis-factorial SREBP reporter, mRNA; actives raise or lower the signal. Put shortly:
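In this cis-format assay, HepG2 liver cells express reporters controlled by promoter elements responsive to native transcription factors. Exposure lasts 24 h; reporter mRNA fluorescence from capillary electrophoresis gives the signal, fitted bidirectionally against DMSO.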

Assay [17] concerns the target Signal transducer and activator of transcription 3 (Homo sapiens) (UniProt P40763). The assay is described as follows: ATG_STAT3_CIS: Attagene CIS-FACTORIAL HepG2 Assay for human Signal Transducer and Activator of Transcription 3 (STAT3) (AID 2282963). The following applies: HepG2, Attagene cis-factorial STAT3 reporter transcription; actives raise or lower the signal. A digest of the protocol:
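Readout: fluorescent reporter mRNA fragments resolved by capillary electrophoresis. Setup: HepG2 transfected with MRTUs reporting endogenous transcription-factor activity, dosed 24 h. Gain or loss of signal fitted bidirectionally against DMSO control.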

A short description of assay [18]: ATG_TA_CIS: Attagene CIS-FACTORIAL HepG2 Assay for human TA Basal Promoter (AID 2282964). The following applies: HepG2 Attagene CIS-factorial TA basal promoter reporter; actives raise or lower the signal. A digest of the protocol: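 Read-out: fluorescent reporter-transcript fragments resolved by capillary electrophoresis after RT-PCR and HpaI digestion. Source: HepG2 cells carrying transiently transfected multi-reporter cis constructs, treated 24 h. Endpoint fitted bidirectionally relative to DMSO.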

Assay [19] in a line: ATG_TCF_b_cat_CIS: Attagene CIS-FACTORIAL HepG2 Assay for human T-Cell-Factor with beta-catenin (TCF/b-cat) (AID 2282965). The following applies: HepG2 TCF/beta-catenin cis-reporter transcription, actives raise or lower the signal. A digest of the protocol: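 HepG2, transient MRTU transfection, cis-element-driven reporters (endogenous TFs). 24 h compound exposure. Readout: reporter mRNA by RT-PCR + 6-FAM primer extension, HpaI digest, capillary electrophoresis. Gain/loss fit vs DMSO baseline.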

Assay [20] in a line: ATG_GRE_CIS: Attagene CIS-FACTORIAL HepG2 Assay for human Glucocorticoid Response Elements (GRE) (AID 2282947). The following applies: HepG2 GRE cis-reporter, Attagene multiplex mRNA; actives raise or lower the signal. Put shortly:
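Read-out: fluorescent reporter-transcript fragments separated by capillary electrophoresis after RT-PCR. Transiently transfected HepG2 cells carrying cis-element-driven reporter units were dosed for 24 h; gain or loss of signal fitted against DMSO control.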

Sequence of Signal transducer and activator of transcription 3 (Homo sapiens) (P40763 whole entry, looked up, the tested form may be a part): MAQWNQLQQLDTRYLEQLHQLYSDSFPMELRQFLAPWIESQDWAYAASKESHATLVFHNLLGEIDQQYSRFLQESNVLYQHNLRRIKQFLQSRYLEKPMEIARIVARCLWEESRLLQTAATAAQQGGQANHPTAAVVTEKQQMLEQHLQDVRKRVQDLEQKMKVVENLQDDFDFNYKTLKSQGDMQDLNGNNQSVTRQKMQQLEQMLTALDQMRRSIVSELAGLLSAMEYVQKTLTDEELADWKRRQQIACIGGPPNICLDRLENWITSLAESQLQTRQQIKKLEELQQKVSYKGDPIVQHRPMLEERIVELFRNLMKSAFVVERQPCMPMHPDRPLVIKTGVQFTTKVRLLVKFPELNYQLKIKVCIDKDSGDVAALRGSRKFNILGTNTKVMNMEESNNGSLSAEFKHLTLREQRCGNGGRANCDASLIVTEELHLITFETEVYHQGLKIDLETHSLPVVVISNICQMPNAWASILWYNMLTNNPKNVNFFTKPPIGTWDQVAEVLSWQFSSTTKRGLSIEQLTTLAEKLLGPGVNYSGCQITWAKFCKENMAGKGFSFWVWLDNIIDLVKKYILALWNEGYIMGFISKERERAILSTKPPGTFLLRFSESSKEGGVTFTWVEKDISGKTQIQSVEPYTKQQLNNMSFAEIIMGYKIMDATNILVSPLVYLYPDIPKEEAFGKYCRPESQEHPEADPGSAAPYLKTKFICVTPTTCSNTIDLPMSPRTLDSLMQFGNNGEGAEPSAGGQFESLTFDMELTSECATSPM
Sequence of Bile acid receptor (Homo sapiens) (Q96RI1 whole entry, looked up): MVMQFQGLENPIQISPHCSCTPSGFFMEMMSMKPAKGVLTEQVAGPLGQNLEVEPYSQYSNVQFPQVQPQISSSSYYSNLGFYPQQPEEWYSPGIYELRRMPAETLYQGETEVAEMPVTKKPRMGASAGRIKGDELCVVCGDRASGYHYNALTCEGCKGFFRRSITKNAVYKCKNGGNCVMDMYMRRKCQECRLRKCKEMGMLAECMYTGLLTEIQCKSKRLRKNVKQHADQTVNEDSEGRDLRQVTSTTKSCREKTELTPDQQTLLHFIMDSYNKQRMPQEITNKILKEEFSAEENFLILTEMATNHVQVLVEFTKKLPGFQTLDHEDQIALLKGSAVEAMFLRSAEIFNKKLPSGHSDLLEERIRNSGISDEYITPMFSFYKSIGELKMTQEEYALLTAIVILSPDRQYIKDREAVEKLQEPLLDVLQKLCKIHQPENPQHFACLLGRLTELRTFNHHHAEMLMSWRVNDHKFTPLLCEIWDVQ
Sequence of Transcription factor Sp1 (Homo sapiens) (P08047 whole entry, looked up, the tested form may be a part): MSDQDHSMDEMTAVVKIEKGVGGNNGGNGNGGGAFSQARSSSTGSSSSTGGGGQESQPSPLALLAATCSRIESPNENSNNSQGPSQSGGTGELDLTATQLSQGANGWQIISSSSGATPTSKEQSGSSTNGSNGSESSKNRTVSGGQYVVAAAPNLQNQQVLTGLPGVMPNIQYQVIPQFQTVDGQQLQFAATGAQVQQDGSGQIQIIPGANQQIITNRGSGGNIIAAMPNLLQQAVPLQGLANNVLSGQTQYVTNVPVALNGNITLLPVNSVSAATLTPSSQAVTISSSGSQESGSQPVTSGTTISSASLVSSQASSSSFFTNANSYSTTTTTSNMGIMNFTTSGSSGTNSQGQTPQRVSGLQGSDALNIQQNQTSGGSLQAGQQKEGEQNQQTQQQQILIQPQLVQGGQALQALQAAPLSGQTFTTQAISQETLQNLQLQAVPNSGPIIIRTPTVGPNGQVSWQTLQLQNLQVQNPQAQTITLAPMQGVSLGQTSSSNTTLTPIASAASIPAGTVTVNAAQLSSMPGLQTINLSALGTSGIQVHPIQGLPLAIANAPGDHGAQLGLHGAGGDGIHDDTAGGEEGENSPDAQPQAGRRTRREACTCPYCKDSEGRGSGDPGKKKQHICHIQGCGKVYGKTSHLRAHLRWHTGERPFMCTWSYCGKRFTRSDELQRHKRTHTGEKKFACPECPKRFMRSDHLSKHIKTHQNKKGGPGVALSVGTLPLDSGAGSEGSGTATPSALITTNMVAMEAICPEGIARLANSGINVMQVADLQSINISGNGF
Sequence of Hepatocyte nuclear factor 6 (Homo sapiens) (Q9UBC0 whole entry, looked up): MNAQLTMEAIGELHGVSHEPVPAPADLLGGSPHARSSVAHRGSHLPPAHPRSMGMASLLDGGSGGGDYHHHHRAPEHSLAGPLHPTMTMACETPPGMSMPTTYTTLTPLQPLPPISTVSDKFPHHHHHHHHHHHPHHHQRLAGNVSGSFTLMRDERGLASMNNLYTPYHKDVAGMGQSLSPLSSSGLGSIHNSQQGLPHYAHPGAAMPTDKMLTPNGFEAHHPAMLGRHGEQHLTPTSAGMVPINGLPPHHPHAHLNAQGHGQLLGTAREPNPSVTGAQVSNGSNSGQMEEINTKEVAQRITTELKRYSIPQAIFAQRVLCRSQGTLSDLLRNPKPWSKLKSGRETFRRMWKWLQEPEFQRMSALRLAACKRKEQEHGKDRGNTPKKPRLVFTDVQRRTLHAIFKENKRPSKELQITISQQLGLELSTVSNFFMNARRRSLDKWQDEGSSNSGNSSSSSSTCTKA
Sequence of Paired box protein Pax-6 (Homo sapiens) (P26367 whole entry, looked up): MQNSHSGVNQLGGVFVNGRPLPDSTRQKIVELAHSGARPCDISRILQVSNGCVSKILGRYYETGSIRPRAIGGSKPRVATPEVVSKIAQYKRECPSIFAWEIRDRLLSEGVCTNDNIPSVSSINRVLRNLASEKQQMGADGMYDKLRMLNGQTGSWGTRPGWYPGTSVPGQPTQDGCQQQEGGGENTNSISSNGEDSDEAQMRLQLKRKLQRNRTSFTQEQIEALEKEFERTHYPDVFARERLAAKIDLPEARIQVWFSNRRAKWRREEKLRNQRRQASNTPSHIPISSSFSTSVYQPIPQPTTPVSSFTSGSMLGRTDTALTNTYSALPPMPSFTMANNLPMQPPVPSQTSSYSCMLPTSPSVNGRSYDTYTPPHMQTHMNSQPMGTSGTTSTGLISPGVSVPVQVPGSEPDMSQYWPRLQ
Sequence of Heat shock factor protein 1 (Homo sapiens) (Q00613 whole entry, looked up): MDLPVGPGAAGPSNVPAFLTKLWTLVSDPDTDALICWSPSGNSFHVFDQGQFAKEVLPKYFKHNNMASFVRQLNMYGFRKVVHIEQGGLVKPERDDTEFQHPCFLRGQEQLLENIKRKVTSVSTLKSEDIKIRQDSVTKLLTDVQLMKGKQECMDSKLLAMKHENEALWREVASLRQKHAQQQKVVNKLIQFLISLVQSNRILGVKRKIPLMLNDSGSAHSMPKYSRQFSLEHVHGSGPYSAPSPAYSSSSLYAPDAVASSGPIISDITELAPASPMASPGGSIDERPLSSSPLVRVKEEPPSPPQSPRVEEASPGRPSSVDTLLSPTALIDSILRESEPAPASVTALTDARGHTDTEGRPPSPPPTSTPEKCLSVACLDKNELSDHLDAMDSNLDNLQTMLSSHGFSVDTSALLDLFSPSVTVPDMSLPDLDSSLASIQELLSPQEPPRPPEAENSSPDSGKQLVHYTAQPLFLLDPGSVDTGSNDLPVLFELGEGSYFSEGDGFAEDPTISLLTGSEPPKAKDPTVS
Sequence of Hypoxia-inducible factor 1-alpha (Homo sapiens) (Q16665 whole entry, looked up): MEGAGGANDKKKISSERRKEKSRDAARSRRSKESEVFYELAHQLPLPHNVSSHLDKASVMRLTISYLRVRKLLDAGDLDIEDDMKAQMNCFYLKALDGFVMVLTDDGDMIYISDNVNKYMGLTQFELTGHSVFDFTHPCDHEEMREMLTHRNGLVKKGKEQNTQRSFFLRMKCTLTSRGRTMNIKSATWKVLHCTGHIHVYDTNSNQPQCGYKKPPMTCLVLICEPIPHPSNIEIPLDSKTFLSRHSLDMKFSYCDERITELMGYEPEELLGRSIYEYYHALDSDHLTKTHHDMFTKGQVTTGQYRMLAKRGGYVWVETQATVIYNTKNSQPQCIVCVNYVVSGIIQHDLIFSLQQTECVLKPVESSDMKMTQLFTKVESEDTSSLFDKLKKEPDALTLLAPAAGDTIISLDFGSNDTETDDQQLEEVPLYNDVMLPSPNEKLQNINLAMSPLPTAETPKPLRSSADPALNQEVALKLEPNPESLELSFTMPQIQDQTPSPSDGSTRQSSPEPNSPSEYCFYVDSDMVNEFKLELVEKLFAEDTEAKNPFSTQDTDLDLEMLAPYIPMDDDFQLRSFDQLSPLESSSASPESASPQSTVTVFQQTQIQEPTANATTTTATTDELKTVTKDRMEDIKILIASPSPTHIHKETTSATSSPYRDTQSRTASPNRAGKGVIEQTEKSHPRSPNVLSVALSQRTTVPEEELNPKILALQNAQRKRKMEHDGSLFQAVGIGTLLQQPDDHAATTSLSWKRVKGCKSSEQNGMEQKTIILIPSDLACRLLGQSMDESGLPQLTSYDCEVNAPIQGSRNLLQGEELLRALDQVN

Regarding `CCCC[O][Al]([O]CCCC)[O]CCCC`, the result in [1], in assay [2], in assay [3], in [4], in [5] and in [6] was inactive. In addition, the compound was called inactive in assay [7], in assay [8], in assay [9], in assay [10], in assay [11] and in [12]. Also, the compound was called inactive in assay [13], in assay [14], in [15], in assay [16], in assay [17] and in assay [18]. In assay [19], the call was inactive.

Regarding `COc1ccc(N)c([N+](=O)[O-])c1`, the outcome in assay [1], in [20], in assay [2], in assay [4], in assay [5] and in assay [6] was inactive. Moreover, the outcome in assay [7], in [8], in assay [9], in assay [11], in assay [12] and in assay [13] was inactive. The call in assay [14], in assay [15], in assay [16], in assay [17], in [18] and in assay [19] was inactive.

Consider `CCCCCCOC(=O)CCC`, for which the compound was classed as inactive in [1], in assay [2], in assay [3], in [4], in assay [5] and in assay [6]. Also, the call in [7], in [8], in [9], in assay [10], in [12] and in assay [13] was inactive. For the same compound, the result in assay [15], in assay [16], in assay [17], in assay [18] and in assay [19] was inactive. Besides, the AC50 (in general, the concentration at which the activity in the assay is half-maximal) in [11] is 24.8 µM (active).

Consider `CC(=O)C(C)O` (stereo unspecified), for which the compound was called inactive in [1], in assay [2], in assay [3], in [4], in [5] and in [6]. The call in assay [7], in [8], in [9], in [10], in assay [11] and in assay [12] was inactive. Moreover, the result in [13], in [14], in assay [15], in assay [16], in assay [17] and in assay [18] was inactive. Besides, in assay [19], the compound was called inactive.

As to `C=C(C)C(=O)OCCOC1CC2CC1C1C=CCC21` (stereo unspecified), the result in assay [1], in assay [2], in assay [3], in assay [4], in [5] and in assay [6] was inactive. Further, the result in assay [7], in assay [8], in assay [9], in assay [10], in assay [11] and in assay [12] was inactive. Further, the result in assay [13], in assay [15], in assay [16], in [17] and in assay [18] was inactive.

`CC(=O)O[C@@H]1C[C@@H]2CC[C@@]1(C)C2(C)C`: the call in assay [1], in assay [20], in assay [2], in assay [3], in assay [5] and in assay [6] was inactive. Moreover, the result in [7], in assay [8], in assay [9], in assay [10], in assay [11] and in assay [14] was inactive. For the same compound, the outcome in [15], in [16], in assay [17], in assay [18] and in assay [19] was inactive.

As for `O=C1CCCC=CCCCCCCCCCC1`, the result in [1], in assay [3], in [4], in assay [5], in assay [6] and in assay [8] was inactive. The outcome in [9], in [10], in assay [12], in assay [13], in assay [14] and in [17] was inactive. Also, in assay [18], the compound was called inactive. The AC50 is 41.2 µM (active) in [2]; 63 µM (active) in assay [7]; 9.05 µM (active) in [11]; 48.8 µM (active) in assay [15]; 49.3 µM (active) in assay [19].
